# DUX4 inh: blocks DUX4-driven transcriptional activation; AID 1224904; 293T-iDUX4 ZSCAN4-Gaussia luciferase reporter, 24 h; active compounds read low; activity change, negative = inhibition, % (no concentration beside the values); 0.8% of 37,000 active;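 active = mean inhibition of at least 10% in the main channel, exceeding the control channel by a set limit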;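 also: 0% = median of neutral control wells and -100% = median of positive control wells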
# Active calls of the source: *; ! = a repeat was not active. Many of the other results were omitted from the sample, so hits are more common in it than they were.
SMILES,DUX4 inh
COc1ccc2c3c([nH]c2c1)[C@H](CO)N(Cc1cc(F)ccc1F)CC31CCN(C(=O)CN(C)C)CC1,-9
CC(C)(O)C#Cc1ccc([C@H]2[C@@H](CO)N3CCCCN(C(=O)c4ccc(F)cc4)C[C@@H]23)cc1,7
COc1ccc2c3c(n(C)c2c1)[C@H](CO)N(C)CC31CN(C(=O)C2CCC2)C1,23
CO[C@@H]1CN(C)C(=O)c2ccc(NC(=O)C3CCOCC3)cc2OC[C@@H](C)N(S(=O)(=O)c2ccc(C)cc2)C[C@H]1C,-5
COc1ccc2c3c(n(C)c2c1)[C@@H](CO)N(CC1CC1)CC31CN(Cc2ccc(F)cc2)C1,9
O=C(C1CCCCC1)N1CC2(C1)[C@H](c1ccccc1)[C@@H](CO)N2Cc1ccc(Cl)cc1,-51*
C[C@@H]1CN([C@H](C)CO)C(=O)CCCn2nncc2CO[C@H]1CN(C)Cc1ccc(C(=O)Nc2ccccc2N)cc1,-22*
N#Cc1ccc(-c2ccc(C3[C@@H]4CN(Cc5ccccc5F)C[C@H]3N4)cc2)cc1 (stereo partly drawn),-44*!
COc1ccccc1C#Cc1ccc([C@H]2[C@H](CO)N3CCCCN(CCC(F)(F)F)C[C@@H]23)cc1,-61*
CCC(=O)N1CC2(C1)[C@H](c1ccccc1)[C@@H](CO)N2CCC(F)(F)F,-5
O=C(C[C@@H]1CC[C@H]2[C@@H](COC[C@@H](O)CN2Cc2ccc(C(F)(F)F)cc2)O1)NCCc1ccccc1,-4
COc1ccc2c3c([nH]c2c1)[C@H](CO)N(C(=O)NC(C)C)CC31CN(C(=O)NC2CCCC2)C1,7
CN(C)CC(=O)Nc1ccc2c(c1)[C@@H]1C[C@H](CC(=O)NCc3ccc(-c4ccccc4)cc3)O[C@H](CO)[C@@H]1O2,-7
C[C@@H]1CN([C@@H](C)CO)C(=O)c2cc(NC(=O)c3ccncc3)ccc2O[C@H]1CN(C)Cc1ccc(Oc2ccccc2)cc1,0
O=C(NC1CCCCC1)[C@H]1[C@H](CO)[C@H]2Cn3c(cccc3=O)[C@H]2N1C(=O)CC1CC1,-5
CCC(=O)N1CC(=O)N2[C@@H](CO)[C@H](c3ccc(C#CC(C)C)cc3)[C@@H]2C1,3
O=C(CC1CC1)N1[C@@H](CO)[C@H](c2ccccc2)C12CN(Cc1ccncc1)C2,0
O=C(C1CCCC1)N1CC2(C1)[C@H](c1ccccc1)[C@@H](CO)N2Cc1ccccc1F,-45*
OC[C@H]1[C@H](c2ccc(C#Cc3cccnc3)cc2)[C@@H]2CN(Cc3ccccc3F)CCCCN12,-38*
O=C(C[C@@H]1C[C@@H]2c3cc(NC(=O)Cc4ccncc4)ccc3O[C@@H]2[C@H](CO)O1)NCc1cc(F)ccc1F,7
CCS(=O)(=O)N1CC(=O)N2[C@H](C1)[C@H](c1ccc(C#Cc3cccc(F)c3)cc1)[C@@H]2CO,-6
O=C(C1CCCC1)N1CC2(C1)[C@@H](c1ccccc1)[C@@H](CO)N2Cc1ccc(Cl)cc1,-8
CN(C)c1ccc2c(c1)[C@H]1C[C@H](CC(=O)NCc3ccc(-c4ccccc4)cc3)O[C@@H](CO)[C@H]1O2,7
O=C(C[C@H]1C[C@H]2c3cc(NC(=O)Cc4ccncc4)ccc3O[C@H]2[C@H](CO)O1)NCc1cc(F)ccc1F,-36*
O=C(c1cccnc1)N1C[C@@H]2N[C@H](C1)C2c1ccc(-c2ccccc2)cc1 (stereo partly drawn),11
SMILES,DUX4 inh
Cc1ccccc1S(=O)(=O)N1[C@H](C#N)[C@H](c2ccc(-c3ccccc3)cc2)[C@H]1CO,0
C[C@@H]1CN([C@H](C)CO)C(=O)c2c(c3ccccc3n2C)-c2ccccc2CO[C@@H]1CN(C)Cc1ccncc1,-1
CO[C@H]1CC[C@@H]2CCN(C)C(=O)[C@H](C)CN(C)C(=O)c3cc(C#N)ccc3OC[C@H]1O2,0
C/C=C/c1ccc2c(c1)[C@H]1[C@H](CCN1C(=O)Cc1cccnc1)[C@@H](CO)N2C,4
CCCN1[C@@H]2c3ccc(-c4cncnc4)c(=O)n3C[C@@H]2[C@@H](CO)[C@@H]1C(=O)OC,0
O=C(C1CC1)N1CCCCN2[C@@H](CO)[C@H](c3ccc(-c4cccc(F)c4)cc3)[C@@H]2C1,0
N#Cc1cccc(-c2ccc3c(c2)[C@H]2[C@H](CCN2C(=O)c2ccncc2)[C@@H](CO)N3)c1,7
C[C@@H]1CC=CC[C@H](c2cccc(Cl)c2)NC(=O)[C@H](C)N(C)C(=O)c2ccccc2O1 (mixture of isomers),0
C[C@@H]1CN([C@H](C)CO)C(=O)c2c(c3ccccc3n2C)-c2ccccc2CO[C@H]1CN(C)S(C)(=O)=O,8
C[C@@H]1CN([C@H](C)CO)C(=O)c2cc(NC(=O)CCC(F)(F)F)ccc2O[C@@H]1CN(C)S(=O)(=O)c1ccc(F)cc1,-4
O=S(=O)(c1ccc(F)cc1)N1CCCCN2[C@H](C1)[C@@H](c1ccc(C#CC3CC3)cc1)[C@@H]2CO,-2
CN1c2ccc(-c3ccc(C#N)cc3)cc2[C@@H]2[C@@H](CCN2C(=O)Nc2cccc(F)c2)[C@@H]1CO,0
OC[C@@H]1[C@@H](c2ccc(/C=C/c3ccccc3)cc2)[C@@H]2CN(Cc3cncnc3)CCCCN12,0
O=C(NC1Cc2ccccc2C1)[C@@H]1[C@@H](CO)[C@@H]2Cn3c(cccc3=O)[C@@H]2N1C(=O)c1ccccn1,4
COc1ccccc1S(=O)(=O)N1C[C@@H]2N[C@H](C1)C2c1ccc(-c2ccncc2)cc1 (stereo partly drawn),-5
C/C=C/c1ccc(C2[C@@H]3CN(Cc4ccc5c(c4)OCO5)C[C@H]2N3)cc1 (stereo partly drawn),-10
Cc1ccccc1-c1ccc(C2[C@@H]3CN(C(=O)c4cnccn4)C[C@H]2N3)cc1 (stereo partly drawn),4
CCS(=O)(=O)N1CCCCN2[C@H](CO)[C@@H](c3ccc(-c4ccccc4C)cc3)[C@@H]2C1,10
O=C(C[C@@H]1C[C@H]2c3cc(NC(=O)Cc4ccncc4)ccc3O[C@H]2[C@@H](CO)O1)NCc1cccc(F)c1,4
COCC(=O)N1CC[C@H]2[C@H](CO)Nc3ccc(C#Cc4ccc(F)cc4)cc3[C@H]21,6
O=C(C[C@@H]1C[C@H]2c3cc(NC(=O)Nc4ccc(C(F)(F)F)cc4)ccc3O[C@H]2[C@H](CO)O1)NCc1ccc(Cl)cc1,-37*
COc1cccc(-c2ccc(C3[C@@H]4CN(S(=O)(=O)c5cn(C)cn5)C[C@H]3N4)cc2)c1 (stereo partly drawn),-34*!
O=C(CCN1CCCCC1)NCC[C@@H]1CC[C@H](NC(=O)Cc2cccnc2)[C@H](CO)O1,3
COc1ccccc1C#Cc1ccc([C@H]2[C@H]3CN(S(C)(=O)=O)CCCCN3[C@H]2CO)cc1,23
N#C[C@@H]1[C@@H](c2ccccc2-c2cccc(F)c2)[C@@H](CO)N1C(=O)NC1CCCCC1,-29*
SMILES,DUX4 inh
N#Cc1ccc(-c2ccc([C@H]3[C@@H](CO)N4CCCCN(C(=O)Nc5ccc(F)cc5)C[C@H]34)cc2)cc1,-39*
COc1ccc2c3c([nH]c2c1)[C@@H](CO)N(Cc1ccncc1)CC31CN(C(=O)c2cccnc2)C1,18
CN1c2ccc(Br)cc2[C@@H]2[C@@H](CCN2S(=O)(=O)c2ccccc2F)[C@H]1CO,3
O=C(C[C@@H]1C[C@H]2c3cc(NC(=O)Nc4ccc(C(F)(F)F)cc4)ccc3O[C@H]2[C@H](CO)O1)NCc1ccc2c(c1)OCO2,-47*
C[C@H](NC(=O)C[C@@H]1CC[C@H]2[C@@H](COC[C@H](O)CN2Cc2cc(F)ccc2F)O1)c1ccccc1,5
CN(C)C(=O)C[C@@H]1C[C@H]2c3cc(NC(=O)NC4CCCC4)ccc3O[C@H]2[C@@H](CO)O1,3
OC[C@H]1[C@H](c2ccccc2)C2(CN(Cc3ccccc3F)C2)N1Cc1ccccc1F,-35*
Cc1noc(C)c1NC(=O)Nc1ccc2c(c1)C(=O)N([C@H](C)CO)C[C@H](C)[C@@H](CN(C)C(=O)NC1CCCCC1)OCCCC[C@H](C)O2,3

# Bioassay records as filed in PubChem.
